T1: UNK ZnF1-3 (human, UniProt Q9C0B0 31-174)
T1 sequence: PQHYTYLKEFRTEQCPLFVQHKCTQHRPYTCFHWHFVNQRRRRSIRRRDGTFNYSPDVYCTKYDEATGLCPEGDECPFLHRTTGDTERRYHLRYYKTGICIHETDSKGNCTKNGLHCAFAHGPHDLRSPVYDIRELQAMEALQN

B1: chr2:183789671:183789672:-_ENSG00000061676_ENST00000360982|hu_hu|motif|central (ssRNA)
RNA: GGGAGUUCUACAGUCCGACGAUCUGGCAGGUACACUUGAAUUUCAAAAAUUUAAAACAUAUAUAAAAAGUGGUUAGGGACGGACAUUUGUAUCAACAGUUGAUAAAUGUCUAAGAUUGUUUAUUAUACAGCAGGGUACAAUGGCAACAGAGGAUUGAGCAUCA
B2: chr1:172123744:172123745:-_ENSMUSG00000026667_ENSMUST00000150821|mus_hu|motif|central (ssRNA)
RNA: GGGAGUUCUACAGUCCGACGAUCAAACGCAUUGUUCACACUUUUUAGGAAUAUAGGAAAGUGGAAAAUAAAAGUUCUUUGCGGUUCAGCAGGAAAGAGUUUAAAAGACUUGAAUGGAAAUCAGAAAUUUAGGGAUUUGAGAAACAACAGAGGAUUGAGCAUCA
B3: chr2:183789671:183789672:-_ENSG00000061676_ENST00000360982|hu_hu|FALSE|FALSE (ssRNA)
RNA: B1 RNA with G81U, G82A
B4: 37607701_37614754_715_CDS_ENSG00000102710_ENST00000475892|human|control|control (ssRNA)
RNA: GGGAGUUCUACAGUCCGACGAUCGCUCUCAAGCAAAAGUUUGUCUUCCUGGGUCCAUUUGUGGUUAUCACUUGUUAUUGAAUGUACAUCACAAAUUAAAGUCUGCAUUGUUGGACGUAAGAGAAUGUGCCGACUUUGGUAACCCAACAGAGGAUUGAGCAUCA
B5: chr9:14812383:14812384:-_ENSMUSG00000031934_ENSMUST00000164273|mus_mus|mus_mus_mus_hu_True|68_88 (ssRNA)
RNA: GGGAGUUCUACAGUCCGACGAUCAUAGCCCAGGUAGAUACACGCUAACAGUAUAACGAUGAGUGUCACCAGCCGGCAGCUAAUGUACUUGAUGAUUAAAUUAUUAGAAUUUUUCUUUGUCUUCAAGUACUGCUCCACAAUUGGCAACAGAGGAUUGAGCAUCA
B6: chr19:42259214:42259215:+_ENSMUSG00000018820_ENSMUST00000165783|mus_mus|FALSE|FALSE (ssRNA)
RNA: GGGAGUUCUACAGUCCGACGAUCGCUAUAGUGACUGCUGCAGACUCAGAGACACUAGGAAAGUUGCAAGUGUAUAUUUUCUAUCUAAAUUUCUAACUAAAAUUUGCCCUGUUUUAUUCACUGGCCCAAAGGAUUCUUUUUUAACAACAGAGGAUUGAGCAUCA
B7: 142051865_142054343_4063_CDS_ENSG00000114127_ENST00000264951|human|control|control (ssRNA)
RNA: GGGAGUUCUACAGUCCGACGAUCUGACUGUACUUCAUUUUCUUUGGAGAUAUUCAAAGAUGCUAAAAAGUUCUCAAUUCCAGAGUUAGGCUGCUUAUUGGACAUUUUUUGGGACCAACACUCAGCUUUAGGACUCUUACACUCCAACAGAGGAUUGAGCAUCA
B8: chr3:102833055:102833056:+_ENSMUSG00000068823_ENSMUST00000029446|mus_mus|motif|central (ssRNA)
RNA: GGGAGUUCUACAGUCCGACGAUCUCAGUAGUAUUUGCUGACUCUUCUUUUUUCAGCACAAGUUCCAAAGGAUGAAAGUUGCGGGUAUUUAAAAAAAGAAAAAAAAAAGAAAAAGAAAAAAAGAAAAAAAAAAGGAGAGCGAGACAACAGAGGAUUGAGCAUCA
B9: chr8:93522421:93522422:+_ENSMUSG00000056608_ENSMUST00000048665|mus_hu|FALSE|FALSE (ssRNA)
RNA: GGGAGUUCUACAGUCCGACGAUCAGACUGGAUCAUUGCUUGAAGAUGAAAAUCAGAAGCAGCUGGAUUGUAAGUAUCUCUAAAUUCUCCAAGUAUUUUCUCCUCAGCACCUUUUAUAAGAUAUGGAUGAUUACAACAUUUCCUCAACAGAGGAUUGAGCAUCA
B10: chr11:44378942:44378943:+_ENSMUSG00000019189_ENSMUST00000019333|mus_mus|motif|central (ssRNA)
RNA: GGGAGUUCUACAGUCCGACGAUCUUUAAAUUUAUUAAGACAUUCAGCUAUGUCUGUCAGUCUACAUCCAAAUUUGCGGCGGAAAACAAAGGAAAACCACACCCCACAGUAGGAAUACCAAGUCUGAAAUACACUUUUUUUUGACAACAGAGGAUUGAGCAUCA
B11: chr3:102833055:102833056:+_ENSMUSG00000068823_ENSMUST00000029446|mus_mus|FALSE|FALSE (ssRNA)
RNA: B8 RNA with G82U, G83A
B12: chr8:117878989:117878990:-_ENSG00000164754_ENST00000297338|hu_hu|hu_hu_hu_mus_True|8_8 (ssRNA)
RNA: GGGAGUUCUACAGUCCGACGAUCCCAGAGGCCCUCGUUUACUGAGGACAAAAUGUGCGUAGAACAUUUUUCUUAUUUGCUAUGAAAUAAGAAGAAACCUGGAUCUCGGCGGGGAGCCGGGAGGGGUUGGGUGGCCCGGGAGGGCAACAGAGGAUUGAGCAUCA
B13: chr3:100058692:100058693:+_ENSG00000114021_ENST00000480073|hu_mus|motif|central (ssRNA)
RNA: GGGAGUUCUACAGUCCGACGAUCAUAGUCAGGAAAGUAGGUUGUUCCAUAUGGAGAAUUGAAGCACUCAGGCAGAGAAACGGUGUUGGCACCUUGCUUUGCUGCCUCCCGCACUAGGCUACAAGCCCGGGUAAGGUUAUCUGACAACAGAGGAUUGAGCAUCA
B14: chr10:1038552:1038553:+_ENSG00000107937_ENST00000545048|hu_hu|FALSE|FALSE (ssRNA)
RNA: GGGAGUUCUACAGUCCGACGAUCCAUAGAACGGAUGAAUAUCAUCCAAUUUGGGGAAAUCUGUUAGAAUUUGUGAAAGUCUAUCAUGGUAAUUCUGUUGAGUAAAUUUGACUUUUCUCAUGUAAAAAUGUCUAAUGCGAUGUACAACAGAGGAUUGAGCAUCA
B15: chr9:91931296:91931297:+_ENSG00000123975_ENST00000314355|hu_hu|hu_hu_hu_mus_True|48_108 (ssRNA)
RNA: GGGAGUUCUACAGUCCGACGAUCAGAUUGACGAUCCCCAGCUGCACUUCAUUUUUGUUGUUCUUUUGGAAGAGGUCGUCUAAAGAGAAGAAUAUGUGGUUCUGGCUCAUGAAUCAUGUAAUGAACCCAUCCUAGACUCUGUUGCAACAGAGGAUUGAGCAUCA
B16: chr2:62103349:62103350:-_ENSG00000115484_ENST00000544079|hu_mus|motif|central (ssRNA)
RNA: GGGAGUUCUACAGUCCGACGAUCAAUAUAGGCUCUCUCCUCUCGAAGCACUCGAUCCAUCUGGGCAUAGUCAGAUACGGCGGUUUGAUUAUCCAUAUCUGUUUUAGGAGCAGAUAAGCAAAACUGAAUAAGCCCAAUCUUAGCCAACAGAGGAUUGAGCAUCA
B17: chr19:41288892:41288893:-_ENSMUSG00000025016_ENSMUST00000025989|mus_mus|motif|central (ssRNA)
RNA: GGGAGUUCUACAGUCCGACGAUCUGGAUGGAACUGAGAAAGCUGGUUAAUUUUAAGAUAAAUAAAUGAGGUUGAUCCAAACGGAGAUUAAGAUGACAGCAGAUAUAUUCCAUGCAGAAUUGAAUAGCUUUUAAUUUUGUUUUUCAACAGAGGAUUGAGCAUCA
B18: chr1:35650007:35650008:-_ENSG00000116560_ENST00000357214|hu_hu|motif|central (ssRNA)
RNA: GGGAGUUCUACAGUCCGACGAUCAUCCAUAAAAAGAUAGCUUUCUUACUAAAAUGCAAGAAUUUAAAAGAUUGGUAUCGGAACAAAAAAACAAAACAAACUGGAAUGAAAGCCUAAAUAUCACAUCUAAAAUCGGGGUUUUUUCAACAGAGGAUUGAGCAUCA
B19: chr20:57486015:57486016:+_ENSG00000087460_ENST00000306090|hu_mus|FALSE|FALSE (ssRNA)
RNA: GGGAGUUCUACAGUCCGACGAUCCCUUUUUUUUCUUUUUCUUCUGUAGGCCGCCUUAAGCUUACUAAAUUUGGAACAUCUAAGCAAGCUGAAGGGAAGAGGGGUUUUUCAGAAUCACUGGGGGAAAAAGGAAAGGUUGCGGUGCAACAGAGGAUUGAGCAUCA
B20: 203424622_203424742_3669_3pUTR_ENSG00000204217_ENST00000374580|human|control|control (ssRNA)
RNA: GGGAGUUCUACAGUCCGACGAUCUUUUAUUUUUAAACAUCUUCUGCAUGUUUAAAUGAUGCAAAAAAUAAUUUCACUCCAUAGGCUUGAAAACAUUUCACAGACAGUUCAUUCCUAUAUCUUUAGACACCAUGGUUGUAGCAGCAACAGAGGAUUGAGCAUCA
B21: chr7:93623566:93623567:-_ENSG00000105829_ENST00000222547|hu_hu|FALSE|FALSE (ssRNA)
RNA: GGGAGUUCUACAGUCCGACGAUCGAACAAAUUCCAAAUUCACAAUUACAUGCAUCACCUCAGUUUAAUAAUCCAAUAAAUGAUAAAAAAGACAAAUAAAGAAAACAGCAUCAUAUAGCACAGCAGCUUUGUUUGGCUCCCUCUCAACAGAGGAUUGAGCAUCA
B22: chr2:170668292:170668293:+_ENSG00000138385_ENST00000260956|hu_mus|motif|central (ssRNA)
RNA: GGGAGUUCUACAGUCCGACGAUCACCUAAUUCGCUUUUCUUUUUAAAAGCUUCUGAAGACAAAAAGCAGCUUAAAAUCGGACGGAGGAAUAAAAACACUGCUUACUAAAUAAACUACUUGUCUCUAGCACCAUUUUCUCUUUUCAACAGAGGAUUGAGCAUCA

Numbering of substitutions follows the chain as printed. In all, about 24,000 sequences were measured (“enrichment r”: median about 0.99, highest 2% from about 3.7 on). What follows is part of a selection rich in the highest values, with near analogues and random picks from the rest.

In this test the target is T1, UNK ZnF1-3. The test can be described thus: nsRBNS (natural sequence RNA bind-n-seq); RBNS binding buffer (assumed for nsRBNS): 25 mM Tris pH 7.5, 150 mM KCl, 3 mM MgCl2, 0.01% Triton X-100, 500 ug/ml BSA, 20 U/ml SUPERase-In, 4 C; UNK is unkempt and MSI1 is Musashi-1; names of the RNAs are library labels; protein concentration not given here; high values mean tight binding.
For the molecule B1, the binding signal is 6.64 enrichment R. On to B2, for which the binding signal amounted to 3.57 enrichment R. The molecule B3 gave a binding signal of 4.06 enrichment R. B4: the binding signal turned out to be 0.803 enrichment R. Molecule B5 had a binding signal of 1.31 enrichment R.

B6: the binding signal worked out at 1.32 enrichment R.

B7 gave a binding signal of 0.644 enrichment R. On to B8, for which the binding signal amounted to 8.15 enrichment R. The molecule B9 returned a binding signal of 1.27 enrichment R.

In turn, B10 showed a binding signal of 1.46 enrichment R. On to B11, for which the binding signal turned out to be 5.11 enrichment R. B12: the binding signal was 1.2 enrichment R. As for B13, the binding signal is 1.65 enrichment R. With B14, the binding signal is 0.818 enrichment R.

B15 had a binding signal of 0.894 enrichment R. Consider B16, for which the binding signal was 1.05 enrichment R. Consider B17, for which the binding signal is 5.2 enrichment R.

In turn, B18 came in with a binding signal of 4.37 enrichment R.

B19 yielded a binding signal of 1.66 enrichment R. With B20, the binding signal came to 0.637 enrichment R. For the molecule B21, the binding signal was 2.97 enrichment R. As for B22, the binding signal was 1.16 enrichment R.

The values are drawn from publication PMC12136788.
